Outcome data for 40 compounds are collected here from PubChem BioAssay (EPA / NIEHS).

Active and inactive are the calls of the source. The calls were made as follows: active = hit-call score of the fitted dose curve at least 0.9, where 1 is the maximum; inactive = score below 0.9.

The test in a line: CCTE_Harrill_HTTr_Viability_MCF7: CCTE's 6-hour Cell Viability Assessment for the High-Throughput Transcriptomics (HTTr) Platform, in MCF-7 cells cultured in DMEM + 10% fetal bovine serum, Harrill Lab (AID 2284010). An excerpt:
This is a cell-based assay that evaluates cell viability using high content imaging to evaluate membrane integrity using propidium iodide dye exclusion in a 384 well format.One of seven assay components measured from the CCTE_Harrill_HTTr_Viability assay. This was part of a full screening experiment. This is a cell-based assay that evaluates cell viability in MCF-7 cells cultured in DMEM + 10% fetal bovine serum. High content imaging is used to evaluate membrane integrity using propidium iodide dye exclusion. Measurements are taken at 6 hours after chemical dosing in 384-well format.The assay component endpoint CCTE_Harrill_HTTr_Viability_MCF7 was analyzed with bidirectional fitting relation to DMSO as the negative control and baseline of activity. Using a type of viability reporter, gain-of-signal activity can be used to evaluate membrane integrity using propidium iodide dye exclusion to understand changes in cytotoxicity. To generalize the intended target to other relatable targets, this assay endpoint is annotated to cell cycle, where the subfamily is cytotoxicity.
Chemicals were tested in MCF7 cells in an eight point dilution series with a six hour exposure duration.
For the compound `CC1=C2C[C@H]3[C@@H](CC=C4C[C@@H](O)CC[C@@]43C)[C@@H]2CC[C@]12O[C@@H]1C[C@H](C)CN[C@H]1[C@H]2C`, the result was inactive.

Regarding `CCC(C)(CC)c1cc(NC(=O)c2c(OC)cccc2OC)on1`, the result was inactive.

On to `Clc1ccc(Cl)cc1`, for which the outcome was inactive.

Consider `c1ccc(-c2ccccc2)cc1`, for which the outcome was inactive.

`CCC(=O)O[C@H]1CC[C@H]2[C@@H]3CCC4=CC(=O)CC[C@]4(C)[C@H]3CC[C@]12C`: the outcome was inactive.

Turning to `C=CC(N)=O`, the outcome was inactive.

`CCOC(=O)C(O)(c1ccc(Cl)cc1)c1ccc(Cl)cc1`: the result was inactive.

As for `CCOP(=S)(OCC)SCSC(C)(C)C`, the outcome was inactive.

On to `CN(C)c1nc(=O)n(C2CCCCC2)c(=O)n1C`, for which the result was inactive.

With `Cc1ccc(O)c(C)c1`, the outcome was inactive.

For `COc1ccc(O)c(C(C)(C)C)c1`, the outcome was inactive.

As to `Clc1ccc(C(c2ccccc2Cl)C(Cl)(Cl)Cl)cc1` (stereo not given), the result was inactive.

On to `CO/C=C(/C(=O)OC)c1ccccc1COc1cccc(C(F)(F)F)n1`, for which the result was inactive.

As for `Cc1cc(O)ccc1Cl`, the result was inactive.

For `Cc1ccccc1O`, the result was inactive.

Turning to `Oc1ccc(Cl)cc1Cl`, the outcome was inactive.

On to `Cc1ccccc1CO[C@@H]1C[C@@]2(C(C)C)CC[C@]1(C)O2`, for which the result was inactive.

On to `CCCCCCCCOC(=O)c1ccccc1C(=O)OCCCCCCCC`, for which the result was inactive.

Take `Cc1cc(-c2ccc(N)c(C)c2)ccc1N`: the outcome was inactive.

Consider `O=NN(c1ccccc1)c1ccccc1`, for which the result was inactive.

Take `CCC(C)c1cc([N+](=O)[O-])cc([N+](=O)[O-])c1O` (stereo not given): the outcome was inactive.

As for `Cc1cccc([N+](=O)[O-])c1`, the result was inactive.

On to `O=C(O)C(F)(F)C(F)(F)C(F)(F)C(F)(F)C(F)(F)F`, for which the outcome was inactive.

As to `ClC1=C(Cl)[C@]2(Cl)[C@@H]3[C@@H](Cl)[C@H]4O[C@H]4[C@@H]3C1(Cl)C2(Cl)Cl`, the result was inactive.

With `CCCCCCCCCc1ccc(O)cc1`, the outcome was inactive.

As to `NS(=O)(=O)C(F)(F)C(F)(F)C(F)(F)C(F)(F)C(F)(F)C(F)(F)C(F)(F)C(F)(F)F`, the result was inactive.

`CCSC(=O)N(CC)C1CCCCC1`: the outcome was inactive.

In the case of `ClC1=C(Cl)[C@]2(Cl)[C@@H]3[C@@H]4C[C@@H]([C@H]5O[C@@H]45)[C@@H]3[C@@]1(Cl)C2(Cl)Cl`, the outcome was inactive.

Turning to `CCCCCCOC(=O)c1ccccc1C(=O)OCCCCCC`, the result was inactive.

As for `Oc1c(Cl)c(Cl)c(Cl)c(Cl)c1Cl`, the outcome was inactive.

For `CC(C)(c1ccccc1)c1ccc(O)cc1`, the result was inactive.

Take `COS(=O)(=O)OC`: the outcome was inactive.

For the compound `Nn1cnnc1`, the result was inactive.

Take `C=CC(=O)NCNC(=O)C=C`: the result was inactive.

`C[C@]12CCC(=O)C=C1CC[C@@H]1[C@@H]2CC[C@@]2(C)[C@H]1CC[C@]2(C)O`: the result was inactive.

For the compound `O=C(NC(=O)c1cc(F)c(F)cc1Cl)Nc1cc(F)ccc1N1CCC(C(=O)O)CC1`, the outcome was inactive.

Consider `CCOCCOC(C)=O`, for which the outcome was inactive.

Take `CC(C)(O)C(=O)Nc1ccc([N+](=O)[O-])c(C(F)(F)F)c1`: the result was inactive.

Take `O=C(NC(=O)c1c(F)cccc1F)Nc1cc(Cl)c(OC(F)(F)C(F)F)c(Cl)c1`: the outcome was inactive.

On to `Cc1cc2c3c(c1)C(c1ccccc1)=N[C@@H](NC(=O)c1ccncc1)C(=O)N3CC2`, for which the outcome was inactive.
